Results reported in PubChem BioAssay (NCI).
Compounds without any hit were thinned out: in the full panel of roughly 79,000, 15% have a hit. Unmarked numbers belong to inactive results. Activity calls are given as the source filed them. Cut-off read from the data, not from the text of the source: active = growth inhibition above about 70%; inactive = the rest.

Experiments:
[1] = NCI Yeast Anticancer Drug Screen. Data for the rad50 strain (AID 155);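 note: 0% = growth of vehicle-only cultures of the same strain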; settings: S. cerevisiae rad50 strain growth inhibition, hits give high values
Summary of the method: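 Relative growth inhibition (compound vs vehicle) was measured in yeast with a defined repair-gene alteration.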

[2] = NCI Yeast Anticancer Drug Screen. Data for the mec2-1 strain (AID 157); settings: S. cerevisiae mec2-1 strain, hits give high values
Summary of the method: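 Readout is yeast growth inhibition, normalised to vehicle-treated controls, in the mec2-1 strain exposed to compound.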

[3] = NCI Yeast Anticancer Drug Screen. Data for the sgs1 mgt1 strain (AID 161);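 note: 0% = growth of cultures given vehicle only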; settings: S. cerevisiae sgs1 mgt1 strain, hits give high values
Summary of the method: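 Compounds are added to genetically altered yeast, and growth is compared with cultures given vehicle alone to give percent inhibition.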

[4] = NCI Yeast Anticancer Drug Screen. Data for the cln2 rad14 strain (AID 165);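 note: 0% = growth equal to vehicle treated cultures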; settings: S. cerevisiae cln2 rad14 strain, hits give high values
Summary of the method: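 Relative to vehicle controls, growth inhibition of compound-treated cln2 rad14 yeast was recorded.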

[5] = NCI Yeast Anticancer Drug Screen. Data for the bub3 strain (AID 167); settings: S. cerevisiae bub3 mutant strain, hits give high values
Summary of the method: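 Screening used yeast with an engineered genetic alteration affecting cell cycle control. Compound-exposed cultures were compared with vehicle cultures, and reduced growth was taken as inhibition.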

[6] = NCI Yeast Anticancer Drug Screen. Data for the mlh1 rad18 strain (AID 175); settings: S. cerevisiae mlh1 rad18 strain growth inhibition, hits give high values
Summary of the method: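 Test agents were incubated with a yeast strain of defined genotype (DNA damage repair defect). Inhibition of growth was derived by comparison with vehicle-exposed cultures.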

[7] = at 5.0 µM (retest, dose inferred, filed as 0.5)
[8] = at 50.0 µM (retest, dose inferred, filed as 5.0)

| SMILES | growth inhibition [1, 7] | growth inhibition [1, 8] | growth inhibition ([1]; at 50.0 µM) | growth inhibition [2, 7] | growth inhibition [2, 8] | growth inhibition ([2]; at 50.0 µM) | growth inhibition [3, 7] | growth inhibition [3, 8] | growth inhibition ([3]; at 50.0 µM) | growth inhibition [4, 7] [%] | growth inhibition [4, 8] | growth inhibition ([4]; at 50.0 µM) [%] | growth inhibition [5, 7] | growth inhibition [5, 8] | growth inhibition ([5]; at 50.0 µM) | growth inhibition [6, 7] | growth inhibition [6, 8] | growth inhibition ([6]; at 50.0 µM) |
| --- | --- | --- | --- | --- | --- | --- | --- | --- | --- | --- | --- | --- | --- | --- | --- | --- | --- | --- |
| Cc1cc(N(CCCl)CCCl)ccc1C1N(Cc2ccc(Cl)cc2Cl)CCCN1Cc1ccc(Cl)cc1Cl | 42% | 85% (active) | 40.5% | -4% | 65% | 18.2% | 25% | 91% (active) | 57.5% | 14 | 60% | 14.4 | 22% | 92% (active) | 16.1% | 18% | 96% (active) | 52.2% |
| O=S(O)O.O=S(O)O.[Co].[NH2-].[NH2-].[NH2-].[NH2-] | 7% | 21% | -5.55% | -1% | 7% | 29.4% | 20% | 22% | 2.5% | 33 | 16% | 47.9 | 12% | 5% | -5.25% | 3% | 26% | 16% |
| C[CH2][Sn]([F])([CH2]C)[CH2]C | 8% | 75% (active) | 86.6% (active) | 6% | 92% (active) | 89.7% (active) | 9% | 90% (active) | 88.6% (active) | -6 | 60% | 64.2 | 3% | 76% (active) | 88.6% (active) | 5% | 89% (active) | 88.3% (active) |
| O=c1ccc(N=Cc2ccc(N(CCCl)CCCl)cc2)ccc1O | 94% (active) | 93% (active) | 96.2% (active) | 92% (active) | 97% (active) | 65.4% | 97% (active) | 98% (active) | 92% (active) | 52 | 89% (active) | 35.4 | 95% (active) | 93% (active) | 93% (active) | 98% (active) | 98% (active) | 93.8% (active) |
